# Source: PubChem BioAssay
# The source made the active and inactive calls.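 How the source made its calls, unless noted: active means visual image review flags a hit and inhibition of aggregation exceeds 20%; inconclusive means visual hit but inhibition at or below 20%; inactive means no hit on visual image review.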
# Assays:
# [1] = inhibitors of TNFa-induced NFkB p65 translocation, primary screen, imaging, HUVEC, MLSMR starter and 10KST1 sets (AID 438;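 active means inhibition above 20% together with a positive visual image hit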;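 further: compound added about 3h40 before a 20 min TNFalpha stimulation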;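 on inhibition: signal is the nuclear over cytoplasmic p65 intensity ratio per well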); conditions: HUVEC TNFa-induced p65 nuclear translocation; cell count: measured here: nuclei count (cytotoxicity indicator), at 2.08 µM; inhibition: at 2 µM, stronger effect = higher value, 0% TNFa-plus-vehicle, 100% no-TNFa wells
# [2] = reduction of polyQ htt aggregates in cells – imaging, exon1htt(103Q)mCFP cells, high-content imaging, primary screen (AID 483); conditions: exon1htt(103Q)mCFP cell line, aggregate imaging, at 2 µM; inhibition of aggregation: stronger effect = higher value; nuclei count: measured here: cell count, toxicity;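 further: compound exposure lasted 3 days before fixation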;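 on nuclei count: percent of the per-plate median nuclei count of sample wells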
# [3] = endothelial E-selectin expression blockers – imaging, HUVEC, immunofluorescence, MLSMR starter and 10KST1 sets, primary screen (AID 487;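 active means visually confirmed hit in the image check and inhibition above 20%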;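 on inhibition: signal is fraction of cell area covered by stained E-selectin grains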;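 on nuclei count: 100% = median nuclei count of all wells on the same plate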); conditions: HUVEC TNFalpha-induced E-selectin immunofluorescence imaging, at 2 µM; inhibition: stronger effect = higher value; nuclei count: measured here: cell number, toxicity
# [4] = biological target: Voltage-gated potassium channel subunit beta-2 (Rattus norvegicus) (UniProt P62483); assay: inhibitors of rat Kvbeta2 reductase activity – biochemical, NADPH fluorescence, primary screen (AID 622;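 active means fluorescence slope higher than the sample average by over 3 SD, cut at about -0.22 in these data, passing the limit was not always enough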;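 further: slope of raw intensity against log time taken from 70 to 1610 s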); conditions: recombinant KvBeta, 4-cyanobenzaldehyde reduction, at 10 µM, stronger effect = higher value
# Sequence of Voltage-gated potassium channel subunit beta-2 (Rattus norvegicus) (P62483 whole entry, looked up): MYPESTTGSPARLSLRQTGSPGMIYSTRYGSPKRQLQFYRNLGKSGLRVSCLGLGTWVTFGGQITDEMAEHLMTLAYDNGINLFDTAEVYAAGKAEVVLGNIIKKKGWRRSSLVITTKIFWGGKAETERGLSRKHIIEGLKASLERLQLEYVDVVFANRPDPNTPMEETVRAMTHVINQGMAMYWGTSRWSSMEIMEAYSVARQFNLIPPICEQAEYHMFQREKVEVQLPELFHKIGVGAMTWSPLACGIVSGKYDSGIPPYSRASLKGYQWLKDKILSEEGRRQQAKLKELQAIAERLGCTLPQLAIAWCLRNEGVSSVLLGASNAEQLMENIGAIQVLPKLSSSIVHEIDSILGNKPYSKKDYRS
# [5] = biological target: Voltage-gated potassium channel subunit beta-2 (Rattus norvegicus) (UniProt P62483); assay: enhancers of rat Kvbeta2 NADPH turnover – biochemical, NADPH fluorescence, primary screen (AID 623;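 active means NADPH fluorescence slope more negative than the mean of all samples by about 3 SD, 99.7% confidence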;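 further: fluorescence intensity change per second fitted from 20 to 320 s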); conditions: Recombinant KvBeta, NADPH fluorescence decrease slope, 10 min; at 10 µM; stronger effect = lower value
# [6] = biological target: Alpha-2C adrenergic receptor (Homo sapiens) (UniProt P18825); assay: compounds altering alpha2C-coupled GIRK flux – cell-based, HEK293 alpha2C/GIRK1/2, thallium flux, primary screen (AID 624;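 active means fluorescence slope after compound addition differing from the mean of all screened samples at 99.7% confidence, in either direction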;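 further: slope of fluorescence ratio to pre-addition baseline per second over 15 to 24 s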); conditions: thallium flux BTC fluorescence, at 10 µM, actives lie on both sides
# Sequence of Alpha-2C adrenergic receptor (Homo sapiens) (P18825 whole entry, looked up): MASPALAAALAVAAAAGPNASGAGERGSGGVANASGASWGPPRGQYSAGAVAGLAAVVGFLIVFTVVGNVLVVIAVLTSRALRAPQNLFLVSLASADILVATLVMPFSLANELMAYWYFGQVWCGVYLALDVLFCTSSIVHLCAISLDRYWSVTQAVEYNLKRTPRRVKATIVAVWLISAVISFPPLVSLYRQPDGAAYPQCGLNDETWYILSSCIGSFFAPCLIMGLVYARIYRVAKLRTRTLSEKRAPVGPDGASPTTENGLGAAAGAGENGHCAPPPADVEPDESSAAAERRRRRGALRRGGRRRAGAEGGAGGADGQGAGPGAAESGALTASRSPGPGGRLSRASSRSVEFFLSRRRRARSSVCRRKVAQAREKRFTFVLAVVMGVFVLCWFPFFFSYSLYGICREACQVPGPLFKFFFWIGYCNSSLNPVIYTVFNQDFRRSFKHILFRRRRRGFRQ
# [7] = blockers of RIG-like receptor reporter activation – cell-based, Sendai virus stimulus, luciferase, 10K MLSCN set, TLR/RLR signaling modifier project, primary screen (AID 602276;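 active means inhibition at or above 50% at 10 µM; inactive means inhibition below 50%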;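 further: firefly luciferase from ISG56 promoter only with Renilla not read in this screen; 0% = Sendai virus plus DMSO and 100% = medium plus DMSO without virus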); conditions: HEK293 RL24 IRF3 luciferase reporter, at 10 µM, stronger effect = higher value
# [8] = TLR3 IRF3 reporter activation blockers – cell-based, poly I:C stimulus, luciferase, 10K MLSCN set, primary screen (AID 602277;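 active means inhibition of the reporter signal at or above 50%; inactive means inhibition below 50%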); conditions: HEK293-TLR3 RL24 IRF3 luciferase reporter, at 10 µM, stronger effect = higher value
structure (smiles),measurement,setting,value
Cn1nc(CC(=O)Nc2ccc(N3CCN(C(=O)OC(C)(C)C)CC3)cc2)c2ccccc2c1=O,cell count,[1],639
same,inhibition,[1],-32.6% (inactive)
same,inhibition of aggregation,[2],-11.8% (inactive)
same,nuclei count,[2],91.2%
same,inhibition,[3],-34.7% (inactive)
same,nuclei count,[3],99%
same,fluorescence slope,[4],-0.493 (inactive)
same,NADPH fluorescence slope,[5],8.9e-05 (inactive)
same,slope,[6],0.00619 (inactive)
same,inhibition,[7],-10.5% (inactive)
same,inhibition,[8],-50.4% (inactive)
O=C(CCc1ccccc1)Nc1ccncc1,cell count,[1],412
same,inhibition,[1],1% (inactive)
same,inhibition of aggregation,[2],7.9% (inactive)
same,nuclei count,[2],94.1%
same,inhibition,[3],-273% (inactive)
same,nuclei count,[3],118%
same,fluorescence slope,[4],-0.446 (inactive)
same,NADPH fluorescence slope,[5],-1.1e-05 (inactive)
same,slope,[6],0.00342 (inactive)
same,inhibition,[7],-2.19% (inactive)
same,inhibition,[8],11.2% (inactive)
Cc1cc(C)c2c(C)nn(C3CCCCC3)c2n1,cell count,[1],318
same,inhibition,[1],1.7% (inactive)
same,inhibition of aggregation,[2],27.2% (inactive)
same,nuclei count,[2],79.1%
same,inhibition,[3],33.7% (inactive)
same,nuclei count,[3],86.7%
same,fluorescence slope,[4],-0.514 (inactive)
same,NADPH fluorescence slope,[5],1.4e-05 (inactive)
same,slope,[6],0.00644 (inactive)
same,inhibition,[7],-18.5% (inactive)
same,inhibition,[8],-5.34% (inactive)
CC1CN=C(N(C(=O)Nc2ccccc2)c2ccc(S(=O)(=O)N3CCOCC3)cc2)S1 (centres undefined),cell count,[1],476
same,inhibition,[1],-4.8% (inactive)
same,inhibition of aggregation,[2],11.9% (inactive)
same,nuclei count,[2],95.4%
same,inhibition,[3],-38.9% (inactive)
same,nuclei count,[3],112%
same,fluorescence slope,[4],-0.356 (inactive)
same,NADPH fluorescence slope,[5],-5.2e-05 (inactive)
same,slope,[6],0.00838 (inactive)
same,inhibition,[7],3.57% (inactive)
same,inhibition,[8],6.41% (inactive)
COc1cc2c(cc1OC)-c1cc(Nc3ccc4c(c3)OCCO4)nc(=O)n1CC2,cell count,[1],649
same,inhibition,[1],-6.9% (inactive)
same,inhibition of aggregation,[2],0.9% (inactive)
same,nuclei count,[2],104%
same,inhibition,[3],5.7% (inactive)
same,nuclei count,[3],128%
same,fluorescence slope,[4],-0.41 (inactive)
same,NADPH fluorescence slope,[5],-5.2e-06 (inactive)
same,slope,[6],0.00445 (inactive)
same,inhibition,[7],41.3% (inactive)
same,inhibition,[8],44.1% (inactive)
OC(CNCC1COc2ccccc2O1)COCc1cccs1 (centres undefined),cell count,[1],615
same,inhibition,[1],0.8% (inactive)
same,inhibition of aggregation,[2],-9.6% (inactive)
same,nuclei count,[2],105%
same,inhibition,[3],-133% (inactive)
same,nuclei count,[3],131%
same,fluorescence slope,[4],-0.568 (inactive)
same,NADPH fluorescence slope,[5],6.2e-06 (inactive)
same,slope,[6],0.00544 (inactive)
same,inhibition,[7],-3.3% (inactive)
same,inhibition,[8],2.31% (inactive)
COc1cc(NC(=O)c2cccs2)cc(OC)c1,cell count,[1],306
same,inhibition,[1],-14.2% (inactive)
same,inhibition of aggregation,[2],33% (inactive)
same,nuclei count,[2],82.6%
same,inhibition,[3],-201% (inactive)
same,nuclei count,[3],96.7%
same,fluorescence slope,[4],-0.337 (inactive)
same,NADPH fluorescence slope,[5],-4.5e-05 (inactive)
same,slope,[6],0.00448 (inactive)
same,inhibition,[7],-38.7% (inactive)
same,inhibition,[8],-64.2% (inactive)
O=C(C1CCN(C2CC(=O)N(c3ccc(F)cc3)C2=O)CC1)N1CCOCC1 (centres undefined),cell count,[1],326
same,inhibition,[1],6.1% (inactive)
same,inhibition of aggregation,[2],19.1% (inactive)
same,nuclei count,[2],79.5%
same,inhibition,[3],12.7% (inactive)
same,nuclei count,[3],75.9%
same,fluorescence slope,[4],-0.512 (inactive)
same,NADPH fluorescence slope,[5],-2.5e-05 (inactive)
same,slope,[6],0.00647 (inactive)
same,inhibition,[7],7.33% (inactive)
same,inhibition,[8],13% (inactive)
CC1Cc2nc(SCC(=O)Nc3ccc4c(c3)OCO4)n(-c3ccc(F)cc3)c(=O)c2S1 (centres undefined),cell count,[1],680
same,inhibition,[1],-23.4% (inactive)
same,inhibition of aggregation,[2],-2.5% (inactive)
same,nuclei count,[2],102%
same,inhibition,[3],-32.8% (inactive)
same,nuclei count,[3],107%
same,fluorescence slope,[4],-0.401 (inactive)
same,NADPH fluorescence slope,[5],-6.4e-05 (inactive)
same,slope,[6],0.00514 (inactive)
same,inhibition,[7],-0.186% (inactive)
same,inhibition,[8],51.2% (active)
N/C(=N/O)c1nc(N2CCCC2)nc(N(c2ccccc2)c2ccccc2)n1,cell count,[1],371
same,inhibition,[1],0.4% (inactive)
same,inhibition of aggregation,[2],-18.1% (inactive)
same,nuclei count,[2],90.7%
same,inhibition,[3],-300% (inactive)
same,nuclei count,[3],104%
same,fluorescence slope,[4],-0.593 (inactive)
same,NADPH fluorescence slope,[5],-3.2e-05 (inactive)
same,slope,[6],0.00592 (inactive)
same,inhibition,[7],13.2% (inactive)
same,inhibition,[8],40.9% (inactive)
c1ccc(-c2nnc(-c3ccco3)n2-c2ccccc2)cc1,cell count,[1],383
same,inhibition,[1],4.1% (inactive)
same,inhibition of aggregation,[2],8.4% (inactive)
same,nuclei count,[2],102%
same,inhibition,[3],-75.9% (inactive)
same,nuclei count,[3],126%
same,fluorescence slope,[4],-0.47 (inactive)
same,NADPH fluorescence slope,[5],-2.4e-05 (inactive)
same,slope,[6],0.00639 (inactive)
same,inhibition,[7],15.2% (inactive)
same,inhibition,[8],20.5% (inactive)
Cc1cccc(Cn2c(SCCN3CCCCC3)nc3c2c(=O)[nH]c(=O)n3C)c1,cell count,[1],497
same,inhibition,[1],6.4% (inactive)
same,inhibition of aggregation,[2],-13.5% (inactive)
same,nuclei count,[2],82.4%
same,inhibition,[3],1.7% (inactive)
same,nuclei count,[3],95.1%
same,fluorescence slope,[4],-0.442 (inactive)
same,NADPH fluorescence slope,[5],3.2e-05 (inactive)
same,slope,[6],0.00451 (inactive)
same,inhibition,[7],-12% (inactive)
same,inhibition,[8],3.02% (inactive)
O=C(COc1ccccc1)Nc1nc2ccccc2[nH]1,cell count,[1],626
same,inhibition,[1],-2.6% (inactive)
same,inhibition of aggregation,[2],2.7% (inactive)
same,nuclei count,[2],114%
same,inhibition,[3],0.2% (inactive)
same,nuclei count,[3],119%
same,fluorescence slope,[4],-0.45 (inactive)
same,NADPH fluorescence slope,[5],-6.8e-05 (inactive)
same,slope,[6],0.00605 (inactive)
same,inhibition,[7],-49.9% (inactive)
same,inhibition,[8],-93.8% (inactive)
CCCCC(NS(=O)(=O)c1ccc(OC)cc1)C(=O)O (centres undefined),cell count,[1],386
same,inhibition,[1],8.8% (inactive)
same,inhibition of aggregation,[2],-16.5% (inactive)
same,nuclei count,[2],108%
same,inhibition,[3],-31.9% (inactive)
same,nuclei count,[3],118%
same,fluorescence slope,[4],-0.448 (inactive)
same,NADPH fluorescence slope,[5],-4e-05 (inactive)
same,slope,[6],0.0033 (inactive)
same,inhibition,[7],7.54% (inactive)
same,inhibition,[8],39% (inactive)
